Several values for one entry are separate records, joined by “and”; a condition that tells them apart may be missing. Equal entries are not always repeated. The campaign covered roughly 5,500 compounds. About 2,000 (36%) were called active. About 18% were inconclusive and are not listed. Rule as the data show it: active = normalized growth mostly below about 0.91 (no sharp cut-off); inconclusive = no clear call, values can overlap the other calls; inactive = mostly above about 0.92. Some of the results follow.
Experiment: chemical genetic growth profiling, strain panel (AID 1159580);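 also: tested at 20 µM; growth read once vehicle control cultures reached saturation at 30 °C; 1 = growth at the plate median or of vehicle wells; lower values mean less growth of the strain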
Settings: S. cerevisiae deletion strains, growth OD

## C=C1C(=O)O[C@@H]2C[C@@]3(C)CCC[C@H](C)C3=C[C@H]12
Locus YAL013W, strain DEP1, stronger effect = lower value
  normalized growth: 0.933 (inactive)
Locus YAL021C, strain ccr4, stronger effect = lower value
  normalized growth: 0.849 (active)
Locus YAL026C, strain drs2, stronger effect = lower value
  normalized growth: 0.718 (active)
Locus YAL030W, strain snc1, stronger effect = lower value
  normalized growth: 0.882 (active)
Locus YBL061C, strain skt5, stronger effect = lower value
  normalized growth: 0.901 (active)
Locus YBR009C, strain hhf1, stronger effect = lower value
  normalized growth: 0.733 (active)
Locus YBR021W, strain FUR4, stronger effect = lower value
  normalized growth: 1.05 (inactive)
Locus YBR023C, strain chs3, stronger effect = lower value
  normalized growth: 0.886 (active)
Locus YBR171W, strain sec66, stronger effect = lower value
  normalized growth: 0.837 (active)
Locus YBR229C, strain ROT2, stronger effect = lower value
  normalized growth: 0.943 (inactive)
Locus YBR231C, strain swc5, stronger effect = lower value
  normalized growth: 0.572 (active)
Locus YBR279W, strain paf1, stronger effect = lower value
  normalized growth: 0.88 (active)
Locus YCL011C, strain gbp2, stronger effect = lower value
  normalized growth: 0.822 (active)
Locus YCL016C, strain dcc1, stronger effect = lower value
  normalized growth: 0.849 (active)
Locus YCL029C, strain bik1, stronger effect = lower value
  normalized growth: 0.949 (inactive)
Locus YCL061C, strain MRC1, stronger effect = lower value
  normalized growth: 0.881 (active)
Locus YCL069W, strain vba3, stronger effect = lower value
  normalized growth: 0.876 (active)
Locus YCR088W, strain abp1, stronger effect = lower value
  normalized growth: 0.896 (active)
Locus YDL005C, strain med2, stronger effect = lower value
  normalized growth: 0.937 (inactive)
Locus YDL035C, strain GPR1, stronger effect = lower value
  normalized growth: 0.895 (inactive)
Locus YDL040C, strain nat1, stronger effect = lower value
  normalized growth: 0.899 (active)
Locus YDL074C, strain BRE1, stronger effect = lower value
  normalized growth: 0.72 (active)
Locus YDL101C, strain DUN1, stronger effect = lower value
  normalized growth: 0.85 (active)
Locus YDL134C, strain PPH21, stronger effect = lower value
  normalized growth: 0.848 (active)
Locus YDL185W, strain tfp1, stronger effect = lower value
  normalized growth: 0.94 (inactive)
Locus YDL192W, strain arf1, stronger effect = lower value
  normalized growth: 0.758 (active)
Locus YDR001C, strain nth1, stronger effect = lower value
  normalized growth: 0.897 (active)
Locus YDR069C, strain doa4, stronger effect = lower value
  normalized growth: 0.779 (active)
Locus YDR101C, strain arx1, stronger effect = lower value
  normalized growth: 0.945 (inactive)
Locus YDR137W, strain rgp1, stronger effect = lower value
  normalized growth: 0.267 (active)
Locus YDR150W, strain NUM1, stronger effect = lower value
  normalized growth: 0.925 (inactive)
Locus YDR159W, strain sac3, stronger effect = lower value
  normalized growth: 0.71 (active)
Locus YDR162C, strain NBP2, stronger effect = lower value
  normalized growth: 0.699 (active)
Locus YDR195W, strain ref2
  normalized growth: 1.16 [resistant] (active)
Locus YDR297W, strain sur2, stronger effect = lower value
  normalized growth: 0.855 (active)
Locus YDR318W, strain mcm21, stronger effect = lower value
  normalized growth: 0.814 (active)
Locus YDR334W, strain swr1, stronger effect = lower value
  normalized growth: 0.442 (active)
Locus YDR335W, strain msn5, stronger effect = lower value
  normalized growth: 0.875 (active)
Locus YDR388W, stronger effect = lower value
  normalized growth: 0.869 (active)
Locus YDR392W, strain spt3, stronger effect = lower value
  normalized growth: 0.127 (active)
Locus YDR502C, strain sam2, stronger effect = lower value
  normalized growth: 0.833 (active)
Locus YEL003W, strain gim4, stronger effect = lower value
  normalized growth: 0.715 (active)
Locus YEL037C, strain rad23, stronger effect = lower value
  normalized growth: 0.907 (active)
Locus YEL061C, strain CIN8 (second series), stronger effect = lower value
  normalized growth: 0.88 (active)
Locus YEL061C, strain CIN8, stronger effect = lower value
  normalized growth: 0.916 (active)
Locus YER015W, strain faa2, stronger effect = lower value
  normalized growth: 0.855 (active)
Locus YER016W, strain bim1, stronger effect = lower value
  normalized growth: 0.911 (active)
Locus YER110C, stronger effect = lower value
  normalized growth: 0.836 (active)
Locus YER111C, strain swi4, stronger effect = lower value
  normalized growth: 0.911 (inactive)
Locus YER155C, strain BEM2 (second series), stronger effect = lower value
  normalized growth: 0.585 (active)
Locus YER155C, strain BEM2, stronger effect = lower value
  normalized growth: 0.71 (active)
Locus YER167W, strain BCK2, stronger effect = lower value
  normalized growth: 0.906 (inactive)
Locus YFR010W, strain ubp6, stronger effect = lower value
  normalized growth: 0.862 (active)
Locus YGL078C, strain dbp3, stronger effect = lower value
  normalized growth: 0.981 (inactive)
Locus YGL086W, strain mad1, stronger effect = lower value
  normalized growth: 0.89 (active)
Locus YGL167C, strain pmr1, stronger effect = lower value
  normalized growth: 0.848 (active)
Locus YGL173C, strain kem1, stronger effect = lower value
  normalized growth: 0.888 (active)
Locus YGL227W, strain vid30, stronger effect = lower value
  normalized growth: 0.912 (active)
Locus YGL240W, strain doc1, stronger effect = lower value
  normalized growth: 0.599 (active)
Locus YGL248W, strain PDE1, stronger effect = lower value
  normalized growth: 0.799 (active)
Locus YGL253W, strain hxk2, stronger effect = lower value
  normalized growth: 0.742 (active)
Locus YGR135W, strain pre9, stronger effect = lower value
  normalized growth: 0.801 (active)
Locus YGR252W, strain gcn5, stronger effect = lower value
  normalized growth: 0.864 (inactive)
Locus YHR013C, strain ard1, stronger effect = lower value
  normalized growth: 0.616 (active)
Locus YHR027C, strain rpn1, stronger effect = lower value
  normalized growth: 0.874 (active)
Locus YHR030C, strain SLT2, stronger effect = lower value
  normalized growth: 0.927 (inactive) and 1.01 (inactive)
Locus YHR079C, strain IRE1 (second series), stronger effect = lower value
  normalized growth: 0.936 (inactive)
Locus YHR079C, strain IRE1, stronger effect = lower value
  normalized growth: 0.986 (inactive)
Locus YHR094C, strain hxt1, stronger effect = lower value
  normalized growth: 0.942 (inactive)
Locus YHR129C, strain ARP1, stronger effect = lower value
  normalized growth: 0.852 (active)
Locus YHR142W, strain chs7, stronger effect = lower value
  normalized growth: 0.787 (active)
Locus YHR200W, strain rpn10, stronger effect = lower value
  normalized growth: 0.876 (active)
Locus YIL066C, strain RNR3, stronger effect = lower value
  normalized growth: 0.756 (active)
Locus YIL073C, strain SPO22, stronger effect = lower value
  normalized growth: 0.717 (inactive)
Locus YIL125W, strain kgd1, stronger effect = lower value
  normalized growth: 0.953 (inactive)
Locus YIR030C, strain dcg1, stronger effect = lower value
  normalized growth: 0.903 (active)
Locus YJL092W, strain hpr5, stronger effect = lower value
  normalized growth: 0.904 (active)
Locus YJL095W, strain BCK1 (second series), stronger effect = lower value
  normalized growth: 0.894 (active)
Locus YJL095W, strain BCK1, stronger effect = lower value
  normalized growth: 0.753 (active) and 1.01 (inactive)
Locus YJL115W, strain asf1, stronger effect = lower value
  normalized growth: 0.88 (active)
Locus YJL129C, strain trk1, stronger effect = lower value
  normalized growth: 0.76 (active)
Locus YJL134W, strain LCB3, stronger effect = lower value
  normalized growth: 0.934 (inactive)
Locus YJL154C, strain vps35, stronger effect = lower value
  normalized growth: 0.921 (inactive)
Locus YJL164C, strain tpk1, stronger effect = lower value
  normalized growth: 0.809 (active)
Locus YJL166W, strain qcr8, stronger effect = lower value
  normalized growth: 0.654 (active)
Locus YJL168C, strain set2, stronger effect = lower value
  normalized growth: 0.951 (inactive)
Locus YJL187C, strain SWE1 (second series), stronger effect = lower value
  normalized growth: 0.875 (inactive)
Locus YJL187C, strain SWE1, stronger effect = lower value
  normalized growth: 0.903 (active)
